Experimental data reported in PubChem BioAssay (NCATS).
Inconclusive results are not listed. A call without a number means that no potency is given here. Unmarked numbers belong to inactive results. Active and inactive are the calls of the source. Calls follow the shape of the dose curve; as a rule, active = well fitted curve in the direction sought with a large enough effect; inconclusive = small, poorly fitted or top-dose-only effect, or another doubt; inactive = no such curve, though single readings can be large; an effect the other way counts as inactive or inconclusive.

Assays:
[1] = P-glycoprotein substrates identified in KB-3-1 adenocarcinoma cell line, qHTS therapeutic library screen (AID 1346986); also: nearly all actives have a fitted effect of over 60% in size
Outline: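 KB-3-1 parental cells and P-gp-overexpressing KB-8-5-11 (colchicine omitted during assay) plated at 500 cells/well, dosed in dose-response, incubated 72 h at 37 degree C. CellTiter-Glo luminescence read; KB-8-5-11 also tested with tariquidar.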

[2] = P-glycoprotein substrates identified in KB-8-5-11 adenocarcinoma cell line, qHTS therapeutic library screen (AID 1346987); also: nearly all actives have a fitted effect of over 65% in size; as to activity change, negative = cytotoxicity: series mostly up to about 44 µM
Outline: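 P-gp-mediated resistance screen: KB-8-5-11 cells treated 72 h with compounds in dose-response. CellTiter-Glo viability.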

[3] = system: Zika virus NS2B-NS3 protease (unlinked complex); assay: Primary screen GU Rhodamine qHTS for Zika virus inhibitors: Unlinked NS2B-NS3 protease assay (AID 1347159); also: nearly all actives have a fitted effect of over 60% in size; also: potency is read from the fitted curve at half-maximal effect
Outline: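 Percent inhibition derives from the 15-min fluorescence change (ex 480, em 540 nm), normalized to no-enzyme and no-inhibitor wells. Reactions contained 25 nM NS2B-NS3 complex and 1.5 microM substrate in 10 mM Tris-HCl pH 8.0.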

[4] = system: Zika virus NS2B-NS3 protease (linked construct); assay: Primary screen NINDS Rhodamine qHTS for Zika virus inhibitors (AID 1347160); also: nearly all actives have a fitted effect of over 55% in size; also: potency is read from the fitted curve at half-maximal effect
Outline: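 In 10 mM Tris-HCl pH 8.0 containing 0.01% Tween 20, linked NS2B-NS3 protease (25 nM final) is exposed to test compounds for 15 min. Cleavage of 1.5 microM Rhodamine110 substrate is tracked by fluorescence over 15 min.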

| SMILES | Potency [1] | Potency [2] | Potency [3] | Potency [4] | outcome [1] | activity change, negative = cytotoxicity [2] | outcome [2] |
| --- | --- | --- | --- | --- | --- | --- | --- |
| COC(=O)C1=CO[C@@H](O[C@@H]2O[C@H](CO)[C@@H](O)[C@H](O)[C@H]2O)[C@@H]2C(CO)=CC[C@H]12 | inactive | inactive | inactive | inactive | – | – | – |
| C#CCCCn1cc(-c2cccc3c2N[C@@H](C)CC(=O)N3)cn1 | inactive | inactive | inactive | inactive | – | – | – |
| CCC12CCCN3CCc4c(n(c5ccccc45)C(O)C1)C32 (stereo unspecified) | inactive | inactive | inactive | inactive | – | – | – |
| O=C(O[C@H]1[C@H](Oc2ccc(O)cc2CO)O[C@H](CO)[C@@H](O)[C@@H]1O)c1ccccc1 | inactive | inactive | inactive | inactive | – | – | – |
| C=CC(C)(O)CC/C=C(\C)C(=O)O[C@@H]1[C@@H](O)[C@H](OC(C)(C=C)CC/C=C(\C)C(=O)O[C@@H]2O[C@H](CO)[C@@H](O)[C@H](O)[C@H]2O)O[C@H](CO)[C@H]1OC(=O)/C(C)=C/CCC(C)(O)C=C (stereo partly specified) | – | – | inactive | inactive | inactive [at 9.29 µM] | 2.84% [at 9.29 µM] | – |
| Cn1cc(CCn2cnc(-c3cnn(C)c3)c2-c2ccc(C#N)cc2)cn1 | inactive | inactive | inactive | inactive | – | – | – |
| COc1cc(/C=C/C(=O)O[C@H]2C[C@@H]3C(C(=O)O)=CO[C@@H](O[C@@H]4O[C@H](CO)[C@@H](O)[C@H](O)[C@H]4O)[C@@H]3[C@H]2C)ccc1O | inactive | inactive | inactive | inactive | – | – | – |
| C=CC(C)(C)C12Nc3c(ccc4c3OC(C)(C)C=C4)C1(O)CC1C(=O)N3CCCC3C(=O)N12 (stereo unspecified) | inactive | inactive | inactive | inactive | – | – | – |
| C=CC(C)(O)C1CC2C3(C)CCCC(C)(C)C3C(O)C(O)C2(C)O1 (stereo unspecified) | inactive | inactive | inactive | inactive | – | – | – |
| CC(=O)c1[nH]cc(CCC(=O)O)c1CC(=O)O | inactive | inactive | inactive | inactive | – | – | – |
| C/C(=C\C(=O)C[C@@]12C(=O)O[C@]3(C)CC[C@H]1C[C@H]23)C(N)=O | inactive | inactive | inactive | inactive | – | – | – |
| COC(=O)C1=CO[C@@H](O[C@@H]2O[C@H](CO[C@@H]3O[C@H](CO)[C@@H](O)[C@H](O)[C@H]3O)[C@@H](O)[C@H](O)[C@H]2O)[C@@H]2C(CO)=CC[C@H]12 | inactive | inactive | inactive | inactive | – | – | – |
| COc1cccc(Cn2ncc3c4sc(S(C)=O)cc4n(C)c3c2=O)c1 (stereo unspecified) | inactive | inactive | inactive | inactive | – | – | – |
| C=CC1(C)CC2CCC3C(C)(C(=O)O)CCCC3(C)C2=CC1=O (stereo unspecified) | inactive | inactive | inactive | inactive | – | – | – |
| Cn1cc(Nc2cnccc2C(=O)O)c2cccnc21 | inactive | inactive | inactive | inactive | – | – | – |
| COc1cc(O)cc(O[C@@H]2O[C@H](CO)[C@@H](O[C@@H]3OC[C@](O)(CO)[C@H]3O)[C@H](O)[C@H]2O)c1OC | inactive | inactive | inactive | inactive | – | – | – |
| C/C=C(\C)C(=O)O[C@H]1C=CC(=O)O[C@H]1/C=C/[C@H](O)[C@@H](C)O | inactive | inactive | inactive | inactive | – | – | – |
| CC(C)CC[C@@H](O)[C@](C)(O)[C@H]1CC[C@@]2(O)C3=CC(=O)[C@@H]4C[C@@H](O)[C@@H](O)C[C@]4(C)[C@H]3CC[C@]12C | inactive | inactive | inactive | inactive | – | – | – |
| COC(=O)C1=COC(OC2OC(CO)C(O)C(O)C2O)C2C(COC(=O)/C=C/c3ccc(O)cc3)C(O)C(O)C12 (stereo unspecified) | inactive | inactive | inactive | inactive | – | – | – |
| COc1ccc2c(c1)N1C(=O)C[C@@]34C=CC[N@+]5([O-])CC[C@H]2[C@H](CC3)[C@@]145 | inactive | inactive | inactive | inactive | – | – | – |
| Cc1cn(C[C@H](N)C(=O)O)c(=O)n(Cc2ccsc2C(=O)O)c1=O | inactive | inactive | inactive | inactive | – | – | – |
| COc1ccc(O[C@@H]2O[C@H](CO)[C@@H](O)[C@H](O)[C@H]2O)cc1OC | inactive | inactive | inactive | inactive | – | – | – |

| SMILES | Potency [1] | Potency [2] | Potency [3] | Potency [4] | outcome [1] | activity change, negative = cytotoxicity [2] | outcome [2] |
| --- | --- | --- | --- | --- | --- | --- | --- |
| C=C[C@@](C)(CCC=C(C)C)O[C@@H]1O[C@H](CO[C@@H]2OC[C@H](O)[C@H](O)[C@H]2O)[C@@H](O)[C@H](O)[C@H]1O | inactive | inactive | inactive | inactive | – | – | – |
| CC1(C)C[C@H](O)C[C@@]2(C)[C@H]1[C@H](O)C=C1COC(=O)[C@@]12O | inactive | inactive | inactive | inactive | – | – | – |
| O=C(O[C@@H]1O[C@H](CO)[C@@H](O)[C@H](O)[C@H]1O)c1ccccc1 | inactive | inactive | inactive | inactive | – | – | – |
| CC(C)C1NC(=O)C2CCCN2C1=O (stereo unspecified) | inactive | inactive | inactive | inactive | – | – | – |
| CC(C)C1NC(=O)C(CC2(O)c3ccccc3N3C(=O)C(Cc4ccccc4)NC32)NC1=O (stereo unspecified) | inactive | inactive | inactive | inactive | – | – | – |
| COc1ccc(/C=C/C(N)=O)cc1OC | inactive | inactive | inactive | inactive | – | – | – |
| CC(C)NC(=O)c1ccc(C#Cc2ccncc2)cn1 | inactive | inactive | inactive | inactive | – | – | – |
| C[C@@H]1[C@H](O)[C@@H]2OC(=O)C3=C2[C@H](CCC3)[C@@]12C[C@@H](c1ccoc1)OC2=O | inactive | inactive | inactive | inactive | – | – | – |
| COC(=O)c1ccc(OC)cc1O[C@@H]1O[C@H](CO[C@@H]2OC[C@@H](O)[C@H](O)[C@H]2O)[C@@H](O)[C@H](O)[C@H]1O | inactive | inactive | inactive | inactive | – | – | – |
| C/C=C(\C)C(=O)OCC1OC(OC2OC(CO)C(O)C(O)C2O)C(O)C(O)C1O (stereo unspecified) | inactive | inactive | inactive | inactive | – | – | – |
| COc1cccc(OC)c1-c1ccc(C[C@H](NC(=O)c2c(Cl)cccc2Cl)C(=O)O)cc1 | inactive | inactive | inactive | inactive | – | – | – |
| C=C1CCC2(OC1)OC1CC3C4CC=C5CC(O)CC(O[C@@H]6OC[C@H](OC(=O)C(O)C(C)CC)[C@H](O)[C@H]6O[C@@H]6O[C@@H](C)[C@H](O)[C@@H](O)[C@H]6O)C5(C)C4CCC3(C)C1C2C (stereo partly specified) | – | – | inactive | inactive | inactive [at 9.29 µM] | – | inactive [at 9.29 µM] |
| C[C@@H](c1ccccc1)N(C(N)=NC#N)c1cccc2ncccc12 | inactive | inactive | inactive | inactive | – | – | – |
| CCCC1=CC2=C(CO1)C(=O)C(C)(O)C(OC(=O)c1c(C)cc(OC)cc1O)C2 (stereo unspecified) | inactive | inactive | inactive | inactive | – | – | – |
| O=C(O)/C=C/c1ccc2occc2c1O[C@@H]1O[C@H](CO)[C@@H](O)[C@H](O)[C@H]1O | inactive | inactive | inactive | inactive | – | – | – |
| CC1(C)O[C@H]2CC(=O)OC[C@@]23C1=C(O)C(=O)[C@]1(C)C3CC[C@@]2(C)[C@H](c3ccoc3)OC(=O)[C@H]3O[C@]321 (stereo partly specified) | inactive | inactive | inactive | inactive | – | – | – |
| N#Cc1cccc(-c2nc(-c3cccnc3)no2)c1 | inactive | inactive | inactive | inactive | – | – | – |
| CC(=O)/C=C/C1(O)C(C)(C)CC(O)CC1(C)O (stereo unspecified) | inactive | inactive | inactive | inactive | – | – | – |
| OC[C@@]1(O)CO[C@@H](OC[C@H]2O[C@@H](OCc3ccccc3)[C@H](O)[C@@H](O)[C@@H]2O)[C@@H]1O | inactive | inactive | inactive | inactive | – | – | – |
| Cc1oc(S(=O)(=O)N2CCCCC2)cc1NC(=O)Nc1ccccc1 | inactive | inactive | inactive | inactive | – | – | – |
| O=C(COCC(=O)N1CCN(C(c2ccccc2)c2ccccc2)CC1)Nc1ccc(Cl)cc1C(=O)O | inactive | inactive | 11.2 µM (active) | 12.6 µM (active) | – | – | – |
| C=C(C(=O)OC)[C@]12O[C@@](C)(CC[C@@]3(O)/C(=C\C)C(=O)O[C@]3(C)C[C@@H]1OC(=O)C(CO)CN1CCCC1C(=O)O)CC2=O (stereo partly specified) | inactive | inactive | inactive | inactive | – | – | – |
